Results from PubChem BioAssay (NCI).
This is part of a sample that, as a whole, favours compounds with a hit. Of some 83,000 tested, about 20% had one in any assay.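 Single-concentration screen, 48 h exposure, 96-well plates. Endpoint: percent growth. Below 10 = active.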 The source made the active and inactive calls.

Key:
Test in all cases: NCI-60 one-dose screen, 48 h (100 = growth as untreated, 0 = no growth, -100 = all killed)
Settings in all cases: 10 µM unless noted
HCT-15 colon = tested on: HCT-15 colon
HT29 colon = tested on: HT29 colon
SNB-75 CNS = tested on: SNB-75 CNS
SNB-19 CNS = tested on: SNB-19 CNS
PC-3 prostate = tested on: PC-3 prostate
SK-MEL-5 melanoma = tested on: SK-MEL-5 melanoma
UACC-62 melanoma = tested on: UACC-62 melanoma
LOX IMVI melanoma = tested on: LOX IMVI melanoma
SK-MEL-28 melanoma = tested on: SK-MEL-28 melanoma
SK-MEL-2 melanoma = tested on: SK-MEL-2 melanoma
SN12C renal = tested on: SN12C renal
UO-31 renal = tested on: UO-31 renal
TK-10 renal = tested on: TK-10 renal
CAKI-1 renal = tested on: CAKI-1 renal
A498 renal = tested on: A498 renal
ACHN renal = tested on: ACHN renal
U251 CNS = tested on: U251 CNS
EKVX NSCLC = tested on: EKVX NSCLC
CCRF-CEM leukemia = tested on: CCRF-CEM leukemia
MOLT-4 leukemia = tested on: MOLT-4 leukemia

Measured: growth

O=[N+]([O-])c1ccc(Sc2nc(Cl)nc(NC3CCCC3)n2)cc1
active: HCT-15 colon -92.4% [100 µM] | HT29 colon -72.6% [100 µM] | SNB-75 CNS -100% [100 µM] | SNB-19 CNS -95.5% [100 µM] | PC-3 prostate -89.5% [100 µM] | SK-MEL-5 melanoma -90.3% [100 µM] | UACC-62 melanoma -97.4% [100 µM] | LOX IMVI melanoma -87.9% [100 µM] | SK-MEL-28 melanoma -97.8% [100 µM] | SK-MEL-2 melanoma -91.7% [100 µM] | SN12C renal -88.9% [100 µM] | UO-31 renal -83.7% [100 µM] | TK-10 renal -96.7% [100 µM] | CAKI-1 renal -91.4% [100 µM] | A498 renal -94.2% [100 µM]

Cc1nn(-c2ccccc2)c2nc3c(nc12)C1=NCCN1C(c1ccc(Cl)cc1)N3 (configuration not stated)
inactive: HCT-15 colon 66.4% | HT29 colon 19% | SNB-75 CNS 62.1% | SNB-19 CNS 109% | PC-3 prostate 55.1% | SK-MEL-5 melanoma 65.6% | UACC-62 melanoma 84.8% | LOX IMVI melanoma 79.1% | SK-MEL-28 melanoma 73.3% | SK-MEL-2 melanoma 79.5% | SN12C renal 89.5% | UO-31 renal 59.2% | TK-10 renal 94.4% | ACHN renal 87.3% | CAKI-1 renal 82.6% | A498 renal 85.6%

Cc1cccc(N=NC(=S)NNc2cccc(C)c2)c1
inactive: HCT-15 colon 108% | HT29 colon 97.9% | SNB-75 CNS 88.7% | SNB-19 CNS 106% | U251 CNS 114% | PC-3 prostate 102% | SK-MEL-5 melanoma 108% | UACC-62 melanoma 101% | LOX IMVI melanoma 105% | SK-MEL-2 melanoma 111% | EKVX NSCLC 98.3% | SN12C renal 102% | UO-31 renal 81.6% | ACHN renal 92.1% | CAKI-1 renal 94.5% | A498 renal 87.3% | CCRF-CEM leukemia 86.6% | MOLT-4 leukemia 98.4%

CC(=O)C1CCC2C3CC(C)=C4CC(O)CCC4(C)C3CCC12C (configuration not stated)
inactive: HCT-15 colon 100% | HT29 colon 96.4% | SNB-75 CNS 100% | SNB-19 CNS 97.5% | U251 CNS 97.5% | PC-3 prostate 88.2% | SK-MEL-5 melanoma 99.4% | UACC-62 melanoma 91.6% | LOX IMVI melanoma 92.1% | SK-MEL-2 melanoma 94.8% | EKVX NSCLC 79.5% | SN12C renal 99.2% | TK-10 renal 110% | ACHN renal 94.8% | CAKI-1 renal 97.4% | A498 renal 113% | CCRF-CEM leukemia 92.4% | MOLT-4 leukemia 80%
